pKD data for 23 molecules are collected here from ChEMBL document CHEMBL5598561, “ASAP - In vitro binding kinetics” (2024).

The test addresses Nonstructural protein 3 (Zika virus) (UniProt A0A024AXB9). The settings on record: PRVABC59, Concentration 10.0 uM.

What is called pKD is the KD on a negative log10 scale, so that one unit is a factor of ten.

Sequence of Nonstructural protein 3 (Zika virus) (A0A024AXB9 as listed by the source): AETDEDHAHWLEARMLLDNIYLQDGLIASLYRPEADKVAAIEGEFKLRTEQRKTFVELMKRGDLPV

As to `N#C[C@H](Nc1ccc2c(c1)CNC2)c1cccc2[nH]ncc12`, the pKD runs as follows: (Immobilization level 10000.0 pg/mm2, Rmax 24.0 pg/mm2, ka 92252.014 M-1s-1, kd 0.378 1/s) 5.39; (Immobilization level 12000.0 pg/mm2, Rmax 16.0 pg/mm2, ka 78971.5 M-1s-1, kd 0.214 1/s) 5.57; (Immobilization level 13000.0 pg/mm2, Rmax 22.0 pg/mm2, ka 80847.64 M-1s-1, kd 0.299 1/s) 5.43.
Molecule `O=C(Nc1ccc2c(c1)CNC2)c1cccc(-c2cnco2)c1` had a pKD (Immobilization level 12000.0 pg/mm2, Rmax 4.0 pg/mm2, ka 566629.865 M-1s-1, kd 1.936 1/s) of 5.47.
Consider `O=C1Cc2c(cccc2C(=O)Nc2ccc3c(c2)CNC3)N1`, for which the pKD (Immobilization level 3900.0 pg/mm2, Rmax 48.0 pg/mm2, ka 37165.995 M-1s-1, kd 0.04 1/s) amounted to 5.97 and the pKD (Immobilization level 5500.0 pg/mm2, Rmax 106.0 pg/mm2, ka 18457.516 M-1s-1, kd 0.041 1/s) was 5.65.
Regarding `O=C(Nc1ccc2c(c1)CNCC2)c1cc(Cl)cc2[nH]ncc12`, the pKD reads like this: (Immobilization level 10000.0 pg/mm2, Rmax 29.0 pg/mm2, ka 396120.04 M-1s-1, kd 1.246 1/s) 5.5; (Immobilization level 12000.0 pg/mm2, Rmax 39.0 pg/mm2, ka 584891.909 M-1s-1, kd 0.796 1/s) 5.87; (Immobilization level 13000.0 pg/mm2, Rmax 25.0 pg/mm2, ka 840035.203 M-1s-1, kd 1.038 1/s) 5.91.
Turning to `O=C(Nc1ccc2c(c1)CNC2)c1c[nH]c2ncc(F)cc12`, the negative logarithm of the KD (pKD) (Immobilization level 5500.0 pg/mm2, Rmax 31.0 pg/mm2, ka 181164.217 M-1s-1, kd 6.639 1/s) stood at 4.44.
Regarding `CCCN1C(=O)[C@](C#N)(Nc2ccc3c(c2)CNC3)c2ccccc21`, the negative-log KD (pKD) was 4.63 (Immobilization level 3900.0 pg/mm2, Rmax 21.0 pg/mm2, ka 159960.868 M-1s-1, kd 3.775 1/s); 4.91 (Immobilization level 5500.0 pg/mm2, Rmax 21.0 pg/mm2, ka 193790.134 M-1s-1, kd 2.393 1/s); 4.87 (Immobilization level 12000.0 pg/mm2, Rmax 14.0 pg/mm2, ka 179346.718 M-1s-1, kd 2.44 1/s).
As to `COC(=O)CNC(=O)[C@H](Nc1ccc2c(c1)CNC2)c1cc(Cl)cc(C2CC2)c1`, the negative logarithm of the KD (pKD) stood at 6.43 (Immobilization level 10000.0 pg/mm2, Rmax 43.0 pg/mm2, ka 346362.757 M-1s-1, kd 0.129 1/s); 6.22 (Immobilization level 12000.0 pg/mm2, Rmax 59.0 pg/mm2, ka 177006.564 M-1s-1, kd 0.106 1/s); 6.26 (Immobilization level 13000.0 pg/mm2, Rmax 62.0 pg/mm2, ka 244445.044 M-1s-1, kd 0.134 1/s).
On to `Cn1nc(C(=O)Nc2ccc3c(c2)CNC3)c2cc(Br)ccc21`, for which the pKD by setting is: (Immobilization level 3900.0 pg/mm2, Rmax 7.0 pg/mm2, ka 186374.339 M-1s-1, kd 1.611 1/s) 5.06; (Immobilization level 4900.0 pg/mm2, Rmax 17.0 pg/mm2, ka 132352.529 M-1s-1, kd 1.379 1/s) 4.98; (Immobilization level 5500.0 pg/mm2, Rmax 22.0 pg/mm2, ka 128273.344 M-1s-1, kd 1.393 1/s) 4.96.
As to `NCCc1ccc(NC(=O)c2cc(Cl)cc3[nH]ncc23)cc1`, the pKD came to 4.63 (Immobilization level 10000.0 pg/mm2, Rmax 37.0 pg/mm2, ka 181570.157 M-1s-1, kd 4.215 1/s); 4.83 (Immobilization level 12000.0 pg/mm2, Rmax 45.0 pg/mm2, ka 212645.467 M-1s-1, kd 3.181 1/s); 4.82 (Immobilization level 13000.0 pg/mm2, Rmax 31.0 pg/mm2, ka 239123.399 M-1s-1, kd 3.643 1/s).
As for `Cc1ccc2cc(Cl)cc(C(=O)Nc3ccc4c(c3)CNC4)c2n1`, the pKD runs as follows: (Immobilization level 10000.0 pg/mm2, Rmax 26.0 pg/mm2, ka 93254.644 M-1s-1, kd 1.647 1/s) 4.75; (Immobilization level 12000.0 pg/mm2, Rmax 38.0 pg/mm2, ka 56274.373 M-1s-1, kd 0.881 1/s) 4.8; (Immobilization level 13000.0 pg/mm2, Rmax 28.0 pg/mm2, ka 92341.007 M-1s-1, kd 1.18 1/s) 4.89.
Turning to `CC(C)(C)c1cc(Br)cc(C(=O)Nc2ccc3c(c2)CNC3)c1`, the pKD (Immobilization level 10000.0 pg/mm2, Rmax 22.0 pg/mm2, ka 615092.383 M-1s-1, kd 1.528 1/s) stood at 5.61; the pKD (Immobilization level 12000.0 pg/mm2, Rmax 78.0 pg/mm2, ka 256799.727 M-1s-1, kd 0.952 1/s) was found to be 5.43; the pKD (Immobilization level 13000.0 pg/mm2, Rmax 43.0 pg/mm2, ka 306862.061 M-1s-1, kd 1.159 1/s) was 5.42.
Regarding `O=C(NC[C@H]1CCCO1)[C@H](Nc1ccc2c(c1)CNC2)c1cc(Cl)cc2[nH]ncc12`, the negative logarithm of the KD (pKD) stood at 6.38 (Immobilization level 10000.0 pg/mm2, Rmax 25.0 pg/mm2, ka 729483.46 M-1s-1, kd 0.307 1/s); 6.31 (Immobilization level 12000.0 pg/mm2, Rmax 48.0 pg/mm2, ka 423834.605 M-1s-1, kd 0.21 1/s); 6.41 (Immobilization level 13000.0 pg/mm2, Rmax 36.0 pg/mm2, ka 640560.866 M-1s-1, kd 0.251 1/s).
Regarding `Cc1cc(CN)cc(NC(=O)c2cc(Cl)cc3[nH]ncc23)c1`, the negative logarithm of the KD (pKD) reads like this: (Immobilization level 10000.0 pg/mm2, Rmax 32.0 pg/mm2, ka 317735.356 M-1s-1, kd 1.709 1/s) 5.27; (Immobilization level 12000.0 pg/mm2, Rmax 41.0 pg/mm2, ka 352403.171 M-1s-1, kd 1.092 1/s) 5.51; (Immobilization level 13000.0 pg/mm2, Rmax 26.0 pg/mm2, ka 657032.757 M-1s-1, kd 1.65 1/s) 5.6.
Regarding `CC(C)NC(=O)[C@H](Nc1ccc2c(c1)CNC2)c1cc(Cl)cc2[nH]ncc12`, the negative logarithm of the KD (pKD) by setting is: (Immobilization level 10000.0 pg/mm2, Rmax 25.0 pg/mm2, ka 625134.982 M-1s-1, kd 0.246 1/s) 6.4; (Immobilization level 12000.0 pg/mm2, Rmax 48.0 pg/mm2, ka 290518.5 M-1s-1, kd 0.198 1/s) 6.17; (Immobilization level 13000.0 pg/mm2, Rmax 30.0 pg/mm2, ka 486694.476 M-1s-1, kd 0.217 1/s) 6.35.
With `CCOCCCN1Cc2ccc(NC(=O)c3cc(Cl)cc4[nH]ncc34)cc2C1`, the pKD is, setting by setting: (Immobilization level 3900.0 pg/mm2, Rmax 34.0 pg/mm2, ka 194403.459 M-1s-1, kd 4.353 1/s) 4.65; (Immobilization level 4900.0 pg/mm2, Rmax 26.0 pg/mm2, ka 190862.396 M-1s-1, kd 2.393 1/s) 4.9; (Immobilization level 5500.0 pg/mm2, Rmax 37.0 pg/mm2, ka 197216.313 M-1s-1, kd 2.701 1/s) 4.86.
`Cc1ccc(C(C)C)c(C(=O)Nc2ccc3c(c2)CNC3)c1`: the pKD amounted to 4.43 (Immobilization level 10000.0 pg/mm2, Rmax 25.0 pg/mm2, ka 195679.525 M-1s-1, kd 7.321 1/s); 4.87 (Immobilization level 12000.0 pg/mm2, Rmax 28.0 pg/mm2, ka 382623.73 M-1s-1, kd 5.226 1/s); 4.69 (Immobilization level 13000.0 pg/mm2, Rmax 25.0 pg/mm2, ka 300897.372 M-1s-1).
Take `O=C(NC1CCOCC1)[C@H](Nc1ccc2c(c1)CNC2)c1cc(Cl)cc(C2CC2)c1`: the pKD (Immobilization level 10000.0 pg/mm2, Rmax 26.0 pg/mm2, ka 616891.885 M-1s-1, kd 0.14 1/s) was 6.64; the pKD (Immobilization level 12000.0 pg/mm2, Rmax 48.0 pg/mm2, ka 284907.141 M-1s-1, kd 0.112 1/s) amounted to 6.4; the pKD (Immobilization level 13000.0 pg/mm2, Rmax 35.0 pg/mm2, ka 474880.78 M-1s-1, kd 0.123 1/s) came out at 6.59.
For the molecule `CC(C)(C)c1ccc(Cl)cc1C(=O)Nc1ccc2c(c1)CNC2`, the pKD (Immobilization level 10000.0 pg/mm2, Rmax 29.0 pg/mm2, ka 451041.562 M-1s-1, kd 5.162 1/s) was 4.94; the negative logarithm of the KD (pKD) (Immobilization level 12000.0 pg/mm2, Rmax 32.0 pg/mm2, ka 233803.873 M-1s-1, kd 2.593 1/s) is 4.96; the negative logarithm of the KD (pKD) (Immobilization level 13000.0 pg/mm2, Rmax 24.0 pg/mm2, ka 278548.314 M-1s-1, kd 2.759 1/s) came to 5.
Take `CC(C)c1nc2c(C(=O)Nc3ccc4c(c3)CNC4)cc(Br)cc2[nH]1`: the pKD by setting is: (Immobilization level 10000.0 pg/mm2, Rmax 28.0 pg/mm2, ka 451108.713 M-1s-1, kd 0.396 1/s) 6.06; (Immobilization level 12000.0 pg/mm2, Rmax 37.0 pg/mm2, ka 197303.267 M-1s-1, kd 0.307 1/s) 5.81; (Immobilization level 13000.0 pg/mm2, Rmax 31.0 pg/mm2, ka 315714.539 M-1s-1, kd 0.366 1/s) 5.94.
In the case of `Cc1ccc(S(=O)(=O)CNC(=O)[C@H](Nc2ccc3c(c2)CNC3)c2cc(Cl)cc3[nH]ncc23)cc1`, the pKD by setting is: (Immobilization level 10000.0 pg/mm2, Rmax 21.0 pg/mm2, ka 226355.861 M-1s-1, kd 0.557 1/s) 5.61; (Immobilization level 12000.0 pg/mm2, Rmax 37.0 pg/mm2, ka 111566.09 M-1s-1, kd 0.368 1/s) 5.48; (Immobilization level 13000.0 pg/mm2, Rmax 27.0 pg/mm2, ka 177747.1 M-1s-1, kd 0.47 1/s) 5.58.
As to `CC(C)c1cc(Br)cc(C(=O)Nc2ccc3c(c2)CNC3)c1`, the pKD is, setting by setting: (Immobilization level 10000.0 pg/mm2, Rmax 17.0 pg/mm2, ka 881880.966 M-1s-1, kd 1.212 1/s) 5.86; (Immobilization level 12000.0 pg/mm2, Rmax 74.0 pg/mm2, ka 247931.968 M-1s-1, kd 0.872 1/s) 5.45; (Immobilization level 13000.0 pg/mm2, Rmax 30.0 pg/mm2, ka 643252.953 M-1s-1, kd 1.046 1/s) 5.79.
Regarding `O=C(Nc1ccc2c(c1)OCCNC2)c1cc(Cl)cc2[nH]ncc12`, the pKD is, setting by setting: (Immobilization level 10000.0 pg/mm2, Rmax 33.0 pg/mm2, ka 475344.334 M-1s-1, kd 1.334 1/s) 5.55; (Immobilization level 12000.0 pg/mm2, Rmax 41.0 pg/mm2, ka 216924.489 M-1s-1, kd 0.865 1/s) 5.4; (Immobilization level 13000.0 pg/mm2, Rmax 42.0 pg/mm2, ka 331181.332 M-1s-1, kd 1.11 1/s) 5.47.
Consider `Cn1ncc2c(C(=O)Nc3ccc4c(c3)CNC4)cc(Br)cc21`, for which the pKD runs as follows: (Immobilization level 10000.0 pg/mm2, Rmax 23.0 pg/mm2, ka 300646.199 M-1s-1, kd 0.327 1/s) 5.96; (Immobilization level 12000.0 pg/mm2, Rmax 66.0 pg/mm2, ka 115064.14 M-1s-1, kd 0.186 1/s) 5.79; (Immobilization level 13000.0 pg/mm2, Rmax 35.0 pg/mm2, ka 218446.798 M-1s-1, kd 0.273 1/s) 5.9.
